Test results as given in PubChem BioAssay (NCI).
This is part of a sample that, as a whole, favours compounds with a hit. Of some 79,000 tested, about 15% had one in any assay. Unmarked numbers belong to inactive results. The source made the active and inactive calls. No stated cut-off is given here; in the data, active means growth inhibition above about 70%; inactive means the rest.

experiment: NCI Yeast Anticancer Drug Screen. Data for the bub3 strain (AID 167); conditions: S. cerevisiae bub3 mutant strain, at 50.0 µM, stronger effect = higher value
How it was run: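 Growth of a checkpoint-deficient yeast mutant is measured after compound exposure. Values represent inhibition relative to vehicle.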

| Structure (SMILES) | growth inhibition |
| --- | --- |
| N#Cc1c(SCc2ccc(Cl)cc2)nsc1Nc1ccc(Cl)cc1 | 21% |
| CC(CO)(Nc1ccc([N+](=O)[O-])cc1[N+](=O)[O-])C(=O)O (stereo not given) | 95% (active) |
| O=[N+]([O-])/C(C(Cl)=C(Cl)Cl)=C(/Nc1ccccc1)Sc1ccccc1 | 64.2% |
| CC(SCc1ccccc1)C(=O)O (stereo not given) | -18.6% |
| O=C1C2(Cl)C(Cl)=C(Cl)C1(Cl)C1(Cl)C(Cl)=C(Cl)C(=O)C21Cl (stereo not given) | 28.4% |
| O=C(CNC(=O)c1ccccc1)Oc1c(Cl)c(Cl)c(Cl)c(Cl)c1Cl | 34% |
| CN(C)c1nc(NNS(=O)(=O)c2ccc(N)cc2)nc(N(C)C)n1 | -12.3% |
| CC1(C(Cl)(Cl)Cl)C=CC(O)(C#CC2(O)C=CC(C)(C(Cl)(Cl)Cl)C=C2)C=C1 (stereo not given) | 95.4% (active) |
| COCCN1C(=O)C2c3[nH]c4ccccc4c3C3CCC(C(C)(C)C)CC3C2C1=O (stereo not given) | 94.2% (active) |
| Cc1nc(N)sc1N=Nc1cccc(Cl)c1Cl | 75.8% (active) |
| ClC1=C(Cl)C2c3ccccc3C1c1ccccc12 | 47.9% |
| C=C/C=C/CC=C | 21.4% |
| C/C(=N\NC(=S)NCc1ccccc1)c1nccnc1C | 83.3% (active) |
| COC(=O)c1cc(OC)c(OC)c(OC)c1 | 36.9% |
| Nc1nc2c(ccc3ccccc32)s1 | 56.9% |
| N=C(N)c1ccc(N=Nc2cc(/C=C/c3ccccc3)ccc2O)cc1 | 98% (active) |
| O=C1NC(=O)N(c2ccc([N+](=O)[O-])cc2)C1=O | -4.4% |
| O=C(Nc1cc(Cl)cc(Cl)c1)OCCCl | 92.6% (active) |
| Cc1[nH]nc(-c2ccon2)c1N=O | 78.7% (active) |
| O=C(O)CCC(=O)c1ccc(C2CCCC2)c2ccccc12 | 70.3% (active) |

| Structure (SMILES) | growth inhibition |
| --- | --- |
| CC12CC(Br)(Br)C(=O)C3C1CCCC32 | 87% (active) |
| O=[N+]([O-])c1ccc(NSc2ccccc2)cc1 | 91.3% (active) |
| CCC1CCC(CC)C1=O (stereo not given) | 97.4% (active) |
| Cc1cc(C(C)(CC(C)C)c2ccc(O)c(C)c2)ccc1O | 91.4% (active) |
| N#CC1C(=O)SC2c3ccccc3C(=O)c3ccccc3C12 (stereo not given) | 32.8% |
| COc1ccc(C2C3=C(CCCC3=O)Oc3cc4c(cc32)OCO4)cc1 (stereo not given) | 95.9% (active) |
| CCC(c1cccc(O)c1)C(CC)c1cccc(O)c1 (stereo not given) | 66.3% |
| CCCCCCCCCCCC1C(C#N)C(=O)NC(=O)C1C#N (stereo not given) | -27.9% |
| O=C(NNC(=O)c1cccc(C(=O)NNC(=O)c2ccc(Cl)c(Cl)c2)n1)c1ccc(Cl)c(Cl)c1 | 70.2% (active) |
| CCOC(=O)CCC(NC(=O)c1ccc(NC(OC)c2nc3cc(C(F)(F)F)ccc3nc2-c2ccccc2)cc1)C(=O)OCC (stereo not given) | 91.8% (active) |
| CCOC(=O)c1c(C)[nH]c(CO)c1C | 34% |
| S=C(NC(=S)Nc1ccc(Cl)cc1)Nc1ccc(Cl)cc1 | 77.6% (active) |
| O=S(=O)(c1ccc(OCC(O)COc2ccc(S(=O)(=O)c3ccc(OCC4CO4)cc3)cc2)cc1)c1ccc(OCC2CO2)cc1 (stereo not given) | -20.5% |
| C=C(C)C(=O)OC1CC2=CC(CC3(C)OC3C3OC(=O)C(=C)C13)OC2=O (stereo not given) | 78.8% (active) |
| c1ccc2c(c1)C[n+]1ccc3ccccc3c1-c1c3ccccc3cc[n+]1C2 | 7.85% |
| CCN(CC)CCOC(=O)Cc1cccc2c(=O)cc(-c3cccs3)oc12 | -20.6% |
| C=C1C(=O)OC2C/C(C)=C/CC/C(C)=C/CCC3(COC(C)=O)OC3CC12 (stereo not given) | 93.2% (active) |
| CN1C=CC(C(O)(c2ccccc2)c2ccccc2)CC1 (stereo not given) | 16.7% |
| OCc1cccc2c1Oc1ccccc1S2 | -37.5% |
| COC(=O)c1[nH]c(=O)c(C#N)c(C(=O)OC)c1C(=O)c1ccc(Cl)c(Cl)c1 | 79.5% (active) |
